# Reference: PubChem BioAssay AID1721 (National Center for Advancing Translational Sciences (NCATS), 2009)
# Out of some 290,000 compounds screened, about 1,100 (0.38%) were called active. The sample holds actives, similar compounds and a random draw of the others, so the mix is not that of the screen. Values without a mark were called inactive. Calls come from the whole dose curve; as a rule, active = well fitted inhibition curve with a large enough effect; inconclusive = small, poorly fitted or top-dose-only effect, or another doubt; inactive = no such curve, though single readings can be large or run the other way.
# Target: Pyruvate kinase (Leishmania mexicana) (UniProt Q27686)
# Assay: qHTS Assay for Inhibitors of Leishmania Mexicana Pyruvate Kinase (LmPK)
# Conditions: purified LmPK, Kinase-Glo ATP luminescence, 1 h; series mostly up to 57.5 µM; activity change, negative = inhibition: at the top concentration
# Description: NIH Chemical Genomics Center [NCGC] Malcolm Walkinshaw, Hugh Morgan, Linda Gilmore University of Edinburgh, UK MLPCN Grant: 1 R03 MH085697-01 NCGC Assay Overview: Pyruvate kinase (L. Mexicana) (LmPK) enzyme was supplied as a highly purified (>95% pure) sulphate-free preparation from University of Edinburgh, UK and assayed for its ability to generate ATP from ADP using phosphoenolpyruvate (PEP) as a substrate. ATP generation was detected in a coupled reaction by luciferase-mediated luminescence, an ATP-dependent process. […] The enzyme was assayed at an intermediate level of activity to screen for both inhibitors and activators.
# NCGC Assay Protocol Summary: Three uL of enzyme mix (kept on ice) in assay buffer (50 mM Imidazole pH7.2, 50 mM KCl, 7 mM MgCl2, 0.01% Tween 20, 0.05% BSA) containing PEP (0.5 mM final concentration) and LmPK (0.1 nM final concentration) was dispensed into white solid bottom 1,536 well microtiter plates. 23 nL of compound were delivered by a pin tool and 1 uL of ADP mix in assay buffer (r.t; 0.1 mM final ADP concentration) was added. Plates were incubated at room temperature for 1 hour. Two uL of detection mix (Kinase-Glo, Promega; at 4 degree Celsius protected from light) was added and luminescence read by a ViewLux (Perkin Elmer) at 1 second exposure/plate. Data were normalized to the uninhibited and AC100 inhibition (no enzyme). To monitor activation, the first column contained a five-fold concentration of LmPK (0.5 nM).
# % is set by controls: 0 for no effect and ±100 for the full control effect; potency is the fitted concentration of half-maximal effect.
# Chain of Pyruvate kinase (Leishmania mexicana) (Q27686 whole entry, looked up): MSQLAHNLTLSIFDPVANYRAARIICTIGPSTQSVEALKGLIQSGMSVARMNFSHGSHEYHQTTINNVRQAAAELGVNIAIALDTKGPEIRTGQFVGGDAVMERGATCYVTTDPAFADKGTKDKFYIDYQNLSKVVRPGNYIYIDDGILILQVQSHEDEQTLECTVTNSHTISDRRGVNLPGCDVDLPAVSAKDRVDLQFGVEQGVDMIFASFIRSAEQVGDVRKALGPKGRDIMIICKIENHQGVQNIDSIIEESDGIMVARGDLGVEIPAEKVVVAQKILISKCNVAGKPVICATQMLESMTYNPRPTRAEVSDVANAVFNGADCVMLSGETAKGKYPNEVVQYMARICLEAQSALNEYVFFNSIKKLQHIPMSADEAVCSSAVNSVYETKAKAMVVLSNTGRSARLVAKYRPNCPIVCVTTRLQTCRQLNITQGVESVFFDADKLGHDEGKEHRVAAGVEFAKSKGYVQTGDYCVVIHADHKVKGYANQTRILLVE
SMILES,"activity change, negative = inhibition [%]",Potency
COc1cc(SC)ccc1C(=O)Nc1cc(C)ccn1,-8.85,–
CC(=O)c1c(-c2ccccc2)c2ccccc2[nH]c1=O,-2.03,–
Cc1cc(-c2n[nH]c(=S)n2-c2ccc(C)c(C)c2)no1,-17.2,–
Cc1ccc(-n2c(-c3ccc(Cl)cc3)n[nH]c2=S)cc1,–,14.1 µM (active)
COc1ccc(OC)c(-n2c(-c3ccn[nH]3)n[nH]c2=S)c1,–,20 µM (active)
NNC(=O)CNC(c1ccccc1)c1cc(Cl)ccc1NC(=O)c1ccccc1 (stereo unspecified),-0.937,–
Cc1cnc(NC(=O)CSc2c(Cl)cccc2Cl)s1,0.4,–
Cc1ccc(OCc2n[nH]c(=S)n2-c2ccc(C)cc2)cc1,2.55,–
S=c1[nH]nc(-c2ccc(Cl)cc2)n1CC1CCCO1 (stereo unspecified),-19.2,–
CCn1c(SCC(=O)NC2CCCC2)nnc1-c1ccoc1C,-1.22,–
COc1cccc(/C=C2\C=C(c3ccc(C)cc3)OC2=O)c1OC(C)=O,-2.55,–
CCOc1ccccc1NS(=O)(=O)c1cc2c3c(c1)C(C)C(=O)N3CCC2 (stereo unspecified),6.52,–
O=C(Cc1cccs1)Nc1nnc(C2CC2)s1,1.96,–
COc1cccc(NC(=O)COc2cc(C)cc3oc(=O)cc(C)c23)c1,-1.3,–
CC(C)OC(=O)c1ccc(COc2ccc3ccc(=O)oc3c2)o1,0.39,–
Cc1cccc(/C(N)=N/OC(=O)c2ccccc2Cl)c1,–,11.2 µM (active)
Cc1cc(S(=O)(=O)N2CCOCC2)ccc1OCC(=O)Nc1cccc(C(F)(F)F)c1,5.38,–
Cc1ccc(-c2nc3ccccc3[nH]2)cc1N,–,15.8 µM (active)
CCCCc1nc2cc(C(=O)N3CCCCC3CCO)ccc2o1 (stereo unspecified),-5.27,–

SMILES,"activity change, negative = inhibition [%]",Potency
COc1ccc(CCN2CC(C(=O)NCCN3CCNC3=O)CCC2=O)cc1 (stereo unspecified),-1.55,–
O=C(O)CCCCc1nc2ccccc2s1,-1.65,–
Cc1cc(NC(=O)c2ccc(F)cc2)ccc1NC(=O)c1ccco1,-5.75,–
C=CCn1c(C)cc(C2=NNC(=NCC)SC2)c1C,–,14.1 µM (active)
Cc1nonc1C(=O)N/N=C/c1ccc(O)cc1,–,8.91 µM (active)
CCOC(=O)c1cc(S(=O)(=O)NCCc2ccc(OC)c(OC)c2)cn1C,10.7,–
O=C(Nc1nnc(C2CC2)s1)c1ccccn1,–,25.1 µM (active)
c1ccc(-c2cc(-c3ccccc3)[nH]n2)cc1,0.475,–
O=C(Nc1ccc(Cl)cn1)c1ccc2c(c1)OCCO2,–,28.2 µM (active)
c1ccc(Cc2ccc(OCCn3ccnc3)cc2)cc1,-2.41,–
O=C(O)C1CCCN1C1=NS(=O)(=O)c2ccccc21 (stereo unspecified),-0.501,–
Cn1cc([N+](=O)[O-])c(C(=O)Nc2ccc3c(c2)OCCO3)n1,–,14.1 µM (active)
COC(=O)c1ccc2c(C(C)(C)O)c(C(C)(C)O)[nH]c2c1,-3.67,–
COc1ccccc1C(=O)Nc1ccc(NC(=O)c2ccco2)c(C)c1,–,15.8 µM (active)
Cc1cccc(N=C2NN=C(c3c[nH]c4ccccc34)CS2)c1,0.353,–
COc1ccc(C(=O)/C=C/Nc2ccccn2)cc1,–,12.6 µM (active)
N=c1oc2ccccc2cc1C(=O)NCc1ccccc1,-5.29,–
COc1ccccc1CC(=O)Nc1ccc(F)cc1F,-4.93,–
COc1cccc(CNC(=O)C2CCCN(S(=O)(=O)N3CC(C)CC(C)C3)C2)c1 (stereo unspecified),2.71,–

SMILES,"activity change, negative = inhibition [%]",Potency
O=c1c2ccccc2nc(-c2ccco2)n1-c1ccc(Br)cn1,-1.19,–
CCOc1ccc(N/C=C/C(=O)c2ccccc2)cc1,-1.4,–
O=C(CN(CC1CCCO1)C(=O)CNS(=O)(=O)c1ccc(Cl)cc1)NCc1ccccc1 (stereo unspecified),-1.92,–
COc1cc(SC)ccc1C(=O)NCCOc1ccccc1Cl,0.758,–
COc1ccc(NC(=O)C(CC(C)C)NC(=O)C2CCC(C)CC2)cc1 (stereo unspecified),-0.13,–
CC(C)(C)C1C/C(=C/c2ccco2)C(=O)/C(=C/c2ccco2)C1 (stereo unspecified),2.93,–
Cc1ccc(CN2CCN(c3ncccn3)CC2)c(C)c1,-4.47,–
COc1cc(OC)cc(C(=O)OCC(=O)Nc2ccc(F)cc2F)c1,3.32,–
CCCNC(=O)CCc1c(C)nc2c(c(C)nn2-c2ccc(C)cc2)c1C,-2.85,–
O=C(CCS(=O)(=O)c1ccccc1)NC1CCCC1,-7.62,–
COc1ccc(-c2n[nH]c(C)c2-c2ccc(OC)c(OC)c2)c(O)c1,2.24,–
O=C(Nc1nnc(C2CC2)s1)c1cc(Cl)sc1Cl,-4.39,–
Cc1cnc(NC(=O)c2ccc(Cl)nc2)s1,-1.78,–
CC(C)(C)c1ccc(Cn2nnc3c(=O)[nH]c(C4CCCN(C(=O)c5ccco5)C4)nc32)cc1 (stereo unspecified),4.01,–
O=C(NC(=S)NC1CCS(=O)(=O)C1)c1cccc([N+](=O)[O-])c1 (stereo unspecified),-7.45,–
O=C(O)c1ccc(-n2nc(-c3ccccc3)c3ccccc3c2=O)cc1,4.17,–
CN(Cc1nc2ccccc2s1)C(=O)c1ccc(F)cc1,-3.18,–
COc1ccc(C(=O)NC2CC(C)(C)NC(C)(C)C2)cc1OC,3.08,–
